LDHA block: qHTS assay for inhibitors of human lactate dehydrogenase; purified LDHA, NADH/diaphorase-resazurin fluorescence; stronger effect = lower value; activity change, % (values are at about 110 or 230 µM); L-lactate dehydrogenase A chain (Homo sapiens), P00338; 480,000 tested, 0.15% active; in the data active = activity change below about -30%; inconclusive = mostly about -25% to -30%;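 also: plate controls were DMSO wells for no effect and wells without enzyme for full effect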
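Remaining NADH was detected by diaphorase (0.133 mg/mL) converting 37 µM resazurin to fluorescent resorufin, read at 0 and 20 minutes. The preceding 5-minute room-temperature reaction used 2 nM LDHA, 0.2 mM sodium pyruvate and 0.06 mM NADH at pH 7.4.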
ClpP mod: qHTS Assay for Activators of ClpP | ATP-dependent Clp protease proteolytic subunit (Bacillus subtilis (strain 168)), P80244 | purified B. subtilis ClpP, FRET peptide cleavage, 20 min | Potency, µM (doses to about 57.5 µM), for inactives: at the highest dose activity change, negative = active | 340,000 tested, 1.9% active; active = well fitted falling curve with a large enough effect; inconclusive = small, poorly fitted or top-dose-only effect; inactive = no such curve, though single readings can be large or run the other way; also: potency is read from the fitted curve at half-maximal effect; the source files actives as falling curves though it sought activators and does not explain the sign; nearly all actives have a fitted effect of over 65% in size
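FRET quenching reversal measured ClpP activation: 10 microg/mL B. subtilis ClpP at pH 8 with the FRET-FV decapeptide, read at 430 nm after 320 nm excitation. The 20-min minus 0-min signal was scaled between DMSO/no-enzyme wells and ADEP (5.8 microM final).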
hERG WT inh: qHTS for Inhibitors of KCHN2 3.1: Wildtype qHTS. U2OS, BacMam KCNH2, thallium flux FluxOr; stronger effect = lower value. activity change, % at 1.84 µM. 340,000 tested, 0.37% active. AID 720551, 2013;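 active = maximum activity change below -70%; inconclusive = maximum activity change between -70% and -50%; inactive = maximum activity change above -50%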; also: % is scaled to controls: 0 for no effect and ±100 for the full control effect
Target sequence (Q12809 whole entry, looked up): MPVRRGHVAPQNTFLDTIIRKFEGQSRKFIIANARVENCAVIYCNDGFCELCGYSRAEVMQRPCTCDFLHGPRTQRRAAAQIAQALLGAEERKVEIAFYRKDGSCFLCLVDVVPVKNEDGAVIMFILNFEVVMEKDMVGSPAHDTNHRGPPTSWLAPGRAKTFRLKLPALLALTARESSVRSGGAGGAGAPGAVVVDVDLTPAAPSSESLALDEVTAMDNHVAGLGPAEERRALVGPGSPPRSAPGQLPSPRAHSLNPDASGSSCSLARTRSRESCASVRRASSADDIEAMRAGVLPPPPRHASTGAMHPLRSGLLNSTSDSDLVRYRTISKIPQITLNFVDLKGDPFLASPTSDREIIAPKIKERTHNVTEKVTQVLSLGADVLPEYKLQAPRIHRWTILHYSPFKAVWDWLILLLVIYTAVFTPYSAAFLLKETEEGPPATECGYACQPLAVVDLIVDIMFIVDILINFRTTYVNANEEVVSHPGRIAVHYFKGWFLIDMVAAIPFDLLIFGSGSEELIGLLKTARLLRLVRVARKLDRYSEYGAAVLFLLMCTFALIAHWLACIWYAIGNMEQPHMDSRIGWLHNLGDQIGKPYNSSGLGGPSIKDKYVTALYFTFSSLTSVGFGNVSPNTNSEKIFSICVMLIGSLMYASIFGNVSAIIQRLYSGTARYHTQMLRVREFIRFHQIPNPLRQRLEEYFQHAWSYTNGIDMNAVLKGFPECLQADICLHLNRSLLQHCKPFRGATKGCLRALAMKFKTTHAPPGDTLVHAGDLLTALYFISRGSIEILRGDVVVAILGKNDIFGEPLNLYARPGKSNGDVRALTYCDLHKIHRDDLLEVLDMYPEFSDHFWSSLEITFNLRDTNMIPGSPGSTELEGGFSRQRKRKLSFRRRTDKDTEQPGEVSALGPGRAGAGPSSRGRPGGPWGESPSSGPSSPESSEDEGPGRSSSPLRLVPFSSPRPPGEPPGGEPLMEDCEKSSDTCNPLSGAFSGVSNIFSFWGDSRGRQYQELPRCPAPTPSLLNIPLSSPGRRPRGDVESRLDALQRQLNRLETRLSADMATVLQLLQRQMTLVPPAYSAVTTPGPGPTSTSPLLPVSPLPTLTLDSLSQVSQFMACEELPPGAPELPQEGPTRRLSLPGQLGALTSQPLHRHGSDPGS
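U2OS cells were transduced with wild-type KCNH2 virus (2.03 x 10^8 / mL) for 4 h at room temperature, then cultured overnight at 37 C. Thallium flux was read with FluxOr dye. Rate constants were normalized to DMSO controls.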
KCNH2 3.1 block: qHTS for Inhibitors of KCHN2 3.1: Mutant qHTS. activity change, % (tested at about 1.8 µM). 340,000 tested, 0.95% active. Potassium voltage-gated channel subfamily H member 2, brain isoform KCNH2 3.1 (human). U2OS KCNH2 3.1, thallium flux FluxOr; stronger effect = lower value;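 active = maximum activity change below -70%; inconclusive = maximum activity change from -70% to -50%; inactive = maximum activity change above -50%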;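 also: thallium influx rate constant from kinetic fluorescence after stimulation buffer; % is scaled to controls: 0 for no effect and ±100 for the full control effect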
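U2OS cells transduced with KCNH2 3.1 mutant virus (1.77 x 10^8 /mL, 4 h), plated overnight at 37 C, loaded 45 min with FluxOr dye plus Red40 quencher. Thallium flux rate constant from kinetic reads after stimulation buffer, normalised to controls.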
BCR signal inh: qHTS Assay to Find Inhibitors of Chronic Active B-Cell Receptor Signaling; ABC-DLBCL IkBa-CBG/CBR reporter, luminescence ratio, 4 h; Potency, µM (top dose mostly 46.1 µM), without a hit: at the highest dose activity change, negative = inhibition, most hits filed as inhibitors; 340,000 tested, 0.05% active; active = well fitted inhibition curve with a large enough effect in the signal ratio, with a control signal flat, not every such curve was filed as active; inconclusive = small, poorly fitted or top-dose-only effect, or effect the other way, or a change in a side signal; the % refers to the signal ratio;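 also: potency is read from the fitted curve at half-maximal effect; plate controls were basal doxycycline-induced cells for no effect and cells given 10 µM MG132 for full effect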
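TMD8 human ABC-DLBCL cells with doxycycline-inducible IκBα–green luciferase fusion and unfused red luciferase, in 0.5% FBS medium; compounds up to 46 uM, 4 h at 37C. Green/red luminescence ratio, filter-overlap corrected, fitted to concentration-response curves.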
12-LOX inh: Primary qHTS assay for inhibitors of human arachidonate 12S-lipoxygenase (ALOX12): Round 2. purified 12hLO, xylenol orange hydroperoxide absorbance. 580,000 tested, 1.1% active. Polyunsaturated fatty acid lipoxygenase ALOX12 (Homo sapiens), P18054. AID 1671190, 2021. Potency, µM (doses to about 108 µM), without a hit: top-dose activity change, negative = inhibition, hits mostly inhibitors; active = well fitted inhibition curve with a large enough effect; inconclusive = small, poorly fitted or top-dose-only effect, or another doubt; inactive = no such curve, though single readings can be large or run the other way; also: potency is read from the fitted curve at half-maximal effect; % is scaled to controls: 0 for no effect and ±100 for the full control effect
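Hydroperoxide product was detected by ferrous iron/xylenol orange as the 573 to 405 nm absorbance ratio. Arachidonic acid at 40 uM (final) was turned over for 30 min at room temperature by 150 nM human 12hLO, pH 7.0 Hepes buffer, after 15 min compound preincubation.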
An asterisk follows results filed as active; [ ] = another dose, or the depositor's remark. Shown are actives, neighbours in structure and some others; about 3% of the full set was active somewhere.

CC(=O)/C(=N\Nc1ccc(Cl)cc1)Sc1nnc(-c2ccccc2)n1-c1ccccc1 was read as LDHA block -0.2, ClpP mod -0.9%, hERG WT inh -2.0, KCNH2 3.1 block 5.3, BCR signal inh inconclusive and 12-LOX inh inconclusive.
Cc1cccc(N2CCN(CC(=O)NCC3CCCCC3)CC2)c1C was read as LDHA block -12.8, ClpP mod -1.8%, hERG WT inh -0.6, KCNH2 3.1 block 6.7, BCR signal inh -3.6% and 12-LOX inh 0.891µM*.
For CCC(=O)OC1(C)C(=O)C=C2C=C(CCCC(=O)OC)OC=C2C1=O (stereo not drawn) the results were LDHA block 6.5, ClpP mod -0.7%, hERG WT inh -1.0, KCNH2 3.1 block -0.6 and 12-LOX inh inconclusive.
`O=C(NCCO)c1ccccc1O` gave LDHA block 3.0, ClpP mod 31.6µM*, hERG WT inh 13.0, KCNH2 3.1 block -1.5, BCR signal inh 3.6% and 12-LOX inh -11.4%.
Screening O=C(NCCNCc1ccccc1)c1ccco1 returned LDHA block -0.8, hERG WT inh 0.8, KCNH2 3.1 block 23.5 and 12-LOX inh 28.2µM*.
For O=C1NC(=Nc2ccc(Cl)cc2)/C(=C/c2ccco2)S1 the results were LDHA block -5.3, hERG WT inh -0.2, KCNH2 3.1 block 20.4, BCR signal inh -0.2% and 12-LOX inh 25.1µM*.
For Cc1nc2ccc(Cl)cc2cc1C(=O)N1CCN(CC(=O)N2CCCC2)CC1 the results were LDHA block -10.7 and 12-LOX inh -15.3%.
Screening CCOCCCNC(=O)CSCc1nc(-c2ccc(SC)cc2)oc1C returned LDHA block -13.6, ClpP mod 3.3%, hERG WT inh 2.2, KCNH2 3.1 block -10.1, BCR signal inh inconclusive and 12-LOX inh 0.0%.
For CN(C)C(=O)c1ccc(NC(=O)CC2SC(N3CCCC3)=NC2=O)cc1 (stereo not drawn) the results were LDHA block -4.5, ClpP mod -2.9%, hERG WT inh 0.2, KCNH2 3.1 block -4.4, BCR signal inh 1.4% and 12-LOX inh 12.4%.
For Cc1ccc(C(=O)N2CCN(c3ccc(NC(=O)CSc4ccc(Cl)cc4)cc3)CC2)cc1 the results were LDHA block -7.0, ClpP mod 1.0%, hERG WT inh -117.7*, KCNH2 3.1 block -117.7*, BCR signal inh -0.9% and 12-LOX inh 5.4%.
Nc1nc(CN2CCC(Cc3ccccc3)CC2)nc(Nc2ccccc2)n1 was read as LDHA block -0.6, ClpP mod 1.4%, hERG WT inh -90.4*, KCNH2 3.1 block -87.5*, BCR signal inh 18.6% and 12-LOX inh inconclusive.
COc1cc(OC)c2cc(C(=O)NC(C)C(=O)Nc3nc(C)cs3)n(C)c2c1 (stereo not drawn) was read as LDHA block 1.2 and 12-LOX inh -1.1%.
For CC(C)(C)c1ccc(-c2nc(-c3ccc(Br)o3)no2)cc1 the results were LDHA block -30.6* and 12-LOX inh 15.1%.
Screening O=C(OCCC12CC3CC(CC(C3)C1)C2)c1ccc(NCc2cc(O)ccc2O)cc1 returned LDHA block 20.7, ClpP mod -7.2%, hERG WT inh -1.2, KCNH2 3.1 block 6.8 and 12-LOX inh 5.62µM*.
`Oc1ccc2ccccc2c1CN1CCN(c2ccccc2F)CC1` gave LDHA block 6.2, ClpP mod 11.2µM*, hERG WT inh 4.6, KCNH2 3.1 block -4.4, BCR signal inh 6.5% and 12-LOX inh 44.7µM*.
`CC(NC(=O)CCc1ccsc1)C1CCCO1` (stereo not drawn) gave LDHA block -7.8 and 12-LOX inh 30.4%.
Screening COc1cccc([S+](=O)([O-])N2CCC(N3CCNC3=O)CC2)c1 returned 12-LOX inh 5.1%[6.33 µM].
Screening Cc1ccc(C)c(S(=O)(=O)N2CCCN(C)CC2)c1 returned LDHA block 0.7, hERG WT inh -3.2, KCNH2 3.1 block -90.1*, BCR signal inh inconclusive and 12-LOX inh 1.1%.
COc1cc(Nc2nc(SCc3ccc(Cl)cc3)nc3ccccc23)cc(OC)c1 was read as LDHA block 0.3, ClpP mod 35.5µM*, BCR signal inh inconclusive and 12-LOX inh 0.0%.
For Cc1c(C(=O)NCCSc2ccc(Cl)cc2)oc2c1C(=O)CCC2 the results were LDHA block 12.5 and 12-LOX inh -51.5%.
For Cc1ccc(NC(=O)NC(=O)C(C)Cl)c(C)c1 (stereo not drawn) the results were LDHA block -1.1 and 12-LOX inh inconclusive.
`Cc1c(CC(=O)N[C@@H](CCCNC(N)=O)C(=O)O)c(=O)oc2cc3oc4c(c3cc12)CCCC4` gave BCR signal inh 1.1% and 12-LOX inh -4.6%.
`Cc1ccc(SC2=C(N(C)C)C(=O)c3ccccc3C2=O)cc1` gave LDHA block 35.3, ClpP mod 1.0%, hERG WT inh 0.7, KCNH2 3.1 block -12.9 and 12-LOX inh 10µM*.
Screening O=C(OCc1cccc([N+](=O)[O-])c1)c1ccc(OC(F)(F)F)cc1 returned LDHA block 3.9 and 12-LOX inh 10.0%.
`COc1c(Cl)cc(Cl)cc1/C=C(\C#N)c1nc2ccc(C)cc2[nH]1` gave LDHA block 9.1 and 12-LOX inh inconclusive.
For Cc1cc(S(=O)(=O)N2CCOCC2)ccc1OCC(=O)Nc1ccc(F)cc1 the results were LDHA block -7.7, ClpP mod 12.6µM*, hERG WT inh -5.5, KCNH2 3.1 block 3.3, BCR signal inh 1.3% and 12-LOX inh 0.6%.
Screening Cc1cccn2c(=O)c3cc(C(=O)O)n(C)c3nc12 returned LDHA block -2.3, ClpP mod 31.6µM*, hERG WT inh -4.4, KCNH2 3.1 block -1.6, BCR signal inh 2.3% and 12-LOX inh inconclusive.
`Cc1ncc(-c2ccc(C)c(S(=O)(=O)N3CCN(c4ccccc4F)CC3)c2)o1` gave LDHA block -1.8 and 12-LOX inh 3.3%.
For O=[N+]([O-])c1cc(Br)c(O)c(/C=N/Nc2nnnn2-c2cccc3ccccc23)c1 the results were LDHA block -36.8*, ClpP mod -0.9%, hERG WT inh -12.1, KCNH2 3.1 block -0.4, BCR signal inh 4.7% and 12-LOX inh 11.2µM*.

Screening data deposited in PubChem BioAssay by National Center for Advancing Translational Sciences (NCATS).
